FXN GAA850 act = frataxin GAA850 promoter activation; activation, % at 6 µM; HEK293 lucGAA850 FXN promoter luciferase reporter, 24 h; percent of 10 µM SAHA response; hit rate 0.56% among 360,000;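 active = activation above the average of all compounds screened plus 3 SD, cutoff fixed separately per campaign, cut at about 7.5% in these data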
MITF TRPM1 HTS = activators of MITF-driven TRPM1 promoter activity in SK-MEL-5 cells; SK-MEL-5 TRPM1-promoter luciferase, 24 h; % of positive control, neutral wells = 0; activation, % at 12.5 µM; hit rate 0.75% among 300,000; AID 588334;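 active = mean activation of at least 80% with every replicate also reaching 80%; inconclusive = mean reaches 80% but some replicate falls short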
esBAF inh = SWI/SNF esBAF complex inhibition | reporter increase, % at 12.5 µM | mouse ES cells, Bmi1-luciferase knock-in reporter, 24 h; 100% = twice the neutral-well signal | hit rate 2% among 350,000; in the data active = activation above about 40%; inconclusive = no clear call, values can overlap the other calls;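 note: a rise in the Bmi1 reporter signal indicates esBAF inhibition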
Wnt bcat act = Wnt/beta-catenin pathway activation; Wnt/beta-catenin reporter cell assay, activator, plate reader; activation, % at 9.35 µM; hit rate 1.2% among 300,000; AID 743398; in the data active = activation above about 30%, passing the limit was not always enough; inconclusive = no clear call, values can overlap the other calls
Hits are given with their value; - = inactive; ? = inconclusive; . = no result given. Most compounds without a hit are left out; they make up all but 2.8% or so of the library.

SMILES	FXN GAA850 act	MITF TRPM1 HTS	esBAF inh	Wnt bcat act
O=C(Nc1ccc(-c2noc(CCc3ccccc3)n2)cc1)c1cccnc1	-	-	49	.
Cc1ccc(C(=O)Nc2ccc3ncccc3c2)cc1	-	-	-	-
C[C@@H]1CN([C@@H](C)CO)C(=O)c2cc(NC(=O)NC3CCCCC3)ccc2O[C@H]1CN(C)S(=O)(=O)c1cccs1	.	.	-	.
O=C(C[C@@H]1CC[C@H](NC(=O)Cc2ccccn2)[C@@H](CO)O1)NCCc1ccncc1	.	.	-	.
Cc1ccc(NC(=O)C2C(=O)N(CCO)C3(C)CC2c2ccccc2O3)cc1 (centres undefined)	-	-	-	.
Oc1cccc2ccc(/C=C/c3ccccc3Cl)nc12	-	-	-	-
CCN(CC)C(=O)c1ccc(COc2ccc(Cl)c(C)c2)o1	-	.	77.5	-
CC(=O)C1CCCN(C(=O)c2ccc3oc(CCc4ccccc4)nc3c2)C1 (centres undefined)	-	-	?	-
O=C(/C=C/Nc1cccc(O)c1)c1ccccc1	-	-	-	48
CO[C@H]1CN(C)C(=O)c2cc(NS(=O)(=O)c3ccccc3C)ccc2OC[C@@H](C)N(C)C[C@@H]1C	.	.	-	.
COc1cccc(CN2[C@@H](CO)[C@@H]3c4ccccc4N(C(=O)CC(F)(F)F)C[C@@H]32)c1	.	.	-	.
COc1ccc(OC)c(C(=O)COC(=O)c2ccccc2O)c1	-	.	41.5	.
c1ccc(-c2cc(-c3ccccc3)on2)cc1	-	-	.	41.5
Cc1ccccc1Nc1nc(N)c2ccccc2n1	-	-	-	39.7
O=C(c1ccccc1)c1ccc2nc(-c3ccco3)c(-c3ccco3)nc2c1	-	-	-	36
Nc1ccc(OCc2ccccc2)cc1	-	-	-	-
CCOC(=O)C1=C(CP(=O)(c2ccccc2)c2ccccc2)NC(=O)NC1c1ccc(Cl)cc1 (centres undefined)	-	-	-	-
O=C(C[C@@H]1CC[C@H]2[C@@H](COC[C@H](O)CN2Cc2cc(F)ccc2F)O1)NCc1ccc(Cl)cc1	.	.	-	.
Clc1ccc(/C=N/Nc2nnc(Cl)c3ccccc23)cc1	-	-	89.5	-
O=C(O)c1ccc(-c2noc(-c3ccccc3Cl)n2)cc1	-	-	-	39
CC[C@]12c3[nH]c4ccc(Cl)cc4c3CCN1C(=O)[C@@H](CC(=O)NCC13CC4CC(CC(C4)C1)C3)C[C@@H]2C(=O)N1CCN(C(=O)c2ccco2)CC1	-	-	-	-
CO[C@H]1CN(C)C(=O)c2ccc(NS(C)(=O)=O)cc2OC[C@@H](C)N(CC2CCCCC2)C[C@H]1C	.	.	-	.
COc1ccc(C(=O)c2cc3cccc(OC)c3o2)cc1	-	-	60	-
COc1ccc(C#Cc2ccc3c(c2)O[C@H](CN(C)C(=O)c2ccccn2)[C@@H](C)CN([C@H](C)CO)S3(=O)=O)cc1	.	.	-	.
CC(C)COCC(O)CCC(=O)NNC(=S)Nc1ccccc1 (centres undefined)	-	-	.	-
SMILES	FXN GAA850 act	MITF TRPM1 HTS	esBAF inh	Wnt bcat act
O=C(CN1C(=O)NC2(CCCCCC2)C1=O)c1ccc(F)cc1	-	-	-	-
Cc1cccc(Nc2nc(-c3ccc(F)c(C)c3)cs2)n1	-	-	58	46
O=C(c1ccc2oc(CCCc3ccccc3)nc2c1)N1CCCC1	-	-	71	35
Nc1nc(-c2cc(-c3ccccc3)no2)cs1	-	88.3	-	46.4
Cc1ccc(S(=O)(=O)N(C)C[C@@H]2OCCCC[C@@H](C)Oc3ccc(NS(=O)(=O)c4ccccc4)cc3C(=O)N([C@@H](C)CO)C[C@@H]2C)cc1	.	.	-	.
CC(C)(C)NC(=O)NC(=O)COC(=O)c1c(F)cccc1Cl	-	-	50.2	-
Cn1c(NCCc2ccncc2)nc2cc(-c3ccccc3)sc2c1=O	-	.	56	-
COc1cccc(C=Cc2nccc3ccccc23)c1OC	-	.	-	58.9
COc1cccc(NC(=O)N[C@H]2CC[C@H](CC(=O)Nc3ccc(-c4ccccc4)cc3)O[C@@H]2CO)c1	.	.	-	.
COc1ccc(CN(C)C[C@@H]2Oc3ccc(NC(=O)CCN4CCOCC4)cc3CC(=O)N([C@@H](C)CO)C[C@H]2C)cc1	.	.	-	.
CNc1nn(-c2cccc(Cl)c2)nc1N	-	-	62.0	.
CCC(=O)Nc1ccc2c(c1)OC[C@@H](C)N(Cc1cncnc1)C[C@H](C)[C@H](OC)CN(C)C2=O	.	.	-	.
COc1ccc(-c2ccc3c(c2)[C@@H]2[C@@H](CCN2C(=O)c2cccc(F)c2)[C@H](CO)N3C)cc1	.	.	-	.
CCN1C(=Nc2ccc(Cl)cc2)SC/C1=C\C(=O)OC	-	?	61	-
C(=N\Nc1nccc(-c2cccnc2)n1)/c1ccccc1	-	.	.	48.7
COc1ccc(CN(C)C[C@H]2OCCCC[C@H](C)Oc3ccc(NC(=O)c4ccncc4)cc3C(=O)N([C@@H](C)CO)C[C@@H]2C)cc1	.	.	-	.
COc1ccc(CC(=O)Nc2ccc(-c3cn4ccc(C)cc4n3)cc2)cc1	-	-	58	.
CCOC(=O)c1cc(-c2ccccc2C)nn1Cc1cc(C)no1	-	-	46.3	-
O=C(Nc1sc2c(c1C(=O)O)CCC2)c1cccs1	-	-	45.8	.
Cc1ccc(-c2nnc(-c3ccccc3)o2)cc1	-	-	.	.
COc1ccc2c(ccc[n+]2[O-])c1	-	-	-	-
CC(=O)N1N=C(c2ccc(C)cc2)CC1c1ccc2c(c1)OCO2 (centres undefined)	-	.	100.2	?
C[C@H](CO)N1C[C@H](C)[C@@H](CN(C)S(=O)(=O)c2ccccc2)Oc2ncc(Br)cc2C1=O	.	.	-	.
COc1ccc(S(=O)(=O)N(C)C[C@@H]2Oc3ncc(-c4cccc(OC)c4)cc3C(=O)N([C@H](C)CO)C[C@@H]2C)cc1	.	.	-	.
O=C(NC1CCCCCCC1)c1cc([N+](=O)[O-])ccc1Cl	-	.	-	-
SMILES	FXN GAA850 act	MITF TRPM1 HTS	esBAF inh	Wnt bcat act
Cc1noc(C)c1NC(=O)Nc1ccc2c(c1)C(=O)N([C@@H](C)CO)C[C@@H](C)[C@H](CN(C)C(=O)Nc1ccc(F)cc1)O2	.	.	-	.
CCNC(=S)Nc1ccc2c(c1)oc1ccccc12	-	?	63	38
C[C@@H]1CN([C@H](C)CO)C(=O)c2cc(NC(=O)Nc3ccc4c(c3)OCO4)ccc2O[C@@H](C)CCCCO[C@H]1CN(C)S(=O)(=O)c1cn(C)cn1	.	.	58.5	.
NC(=O)c1ccccc1OCc1nc2ccccc2s1	-	-	-	41.6
N#Cc1ccccc1NC(=O)c1ccc(-c2ccccc2Cl)o1	-	?	50.2	-
CCOC(=O)COn1c(=O)c(-c2ccc(F)cc2)[n+]([O-])c2ccccc21	-	.	-	-
CC[n+]1c(/C=C/c2ccc(OC)c(OC)c2)ccc2ccccc21	-	.	79.7	-
Fc1ccccc1CSc1ncnc2c1ncn2C1CCCCO1 (centres undefined)	-	88.7	-	47.6
CC(C)c1ccc(NC(=O)N2CCOCC2)cc1	-	.	45	-
CNC(=O)c1sc(-c2ccc(Cl)cc2)nc1C	-	-	67.5	-
CO[C@H]1CN(C)C(=O)c2cc(NC(=O)Nc3cc(F)ccc3F)ccc2OC[C@@H](C)N(C(=O)c2ccccn2)C[C@H]1C	.	.	-	.
O=c1c2ccccc2oc2cc(Br)ccc12	-	-	71	-
C/C(=N\NC(=O)c1cc(C)[nH]n1)c1cccs1	-	-	-	35
Cc1csc(N/N=C/c2c(F)cccc2Cl)n1	-	-	45	-
C[C@@H]1CN([C@H](C)CO)C(=O)c2cccc(NS(=O)(=O)c3ccccc3)c2O[C@H]1CN(C)C(=O)Nc1ccc2c(c1)OCO2	.	.	-	.

Assay outcomes deposited in PubChem by several laboratories.
